Assay outcomes from PubChem BioAssay.
Compounds with a hit are over-represented: about 2.9% of the library has one in this group of screens.
PME-1 inh: PME-1 inhibitors via competitive probe labeling, primary screen, biochemical, fluorescence polarization, FP-Rh probe, HTS; Protein phosphatase methylesterase 1 (Homo sapiens), Q9Y570; recombinant PME-1; inhibition, % at 5.9 µM; hit rate 0.53% among 320,000; AID 2130, 2009;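 active = inhibition above the campaign mean of all compounds plus 3 SD, cut at about 26% in these data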;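 also: competitive labeling of PME-1 active site by serine hydrolase directed probe; 0% = PME-1 with DMSO and 100% = wells lacking PME-1 enzyme; inhibitors block probe labeling so polarization falls and inhibition rises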
Fam108B counter: mouse Fam108B serine hydrolase inhibitors, primary screen, counter-screen for RBBP9 inhibitor project, biochemical, fluorescence polarization | inhibition, % at 9.51 µM | recombinant Fam108B, FP-Rh probe fluorescence polarization | hit rate 0.33% among 300,000;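 active = inhibition above the screen mean inhibition plus 3 SD, computed separately per campaign, cut at about 18% in these data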;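 also: inhibitors lower polarization as less probe binds the enzyme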
PAFAH1B3 inh: PAFAH1B3 enzyme inhibitors, primary screen, biochemical, fluorescence polarization, human; Platelet-activating factor acetylhydrolase IB subunit alpha1 (Homo sapiens), Q15102; recombinant PAFAH1B3, FP-rhodamine probe; inhibition, % at 3.39 µM; hit rate 0.28% among 340,000;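 active = inhibition above the screen-wide average of all tested compounds plus 3 SD, cut at about 25% in these data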;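 also: 0% = enzyme with DMSO only and 100% = wells lacking PAFAH1B3 protein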
PAFAH2 inh: PAFAH2 enzyme inhibitors, primary screen, biochemical, fluorescence polarization, human; Platelet-activating factor acetylhydrolase 2, cytoplasmic (Homo sapiens), Q99487; recombinant PAFAH2, FP-rhodamine activity probe; inhibition, % at 3.39 µM; hit rate 0.99% among 340,000; AID 492956, 2010;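 active = inhibition above the mean over all tested compounds plus 3 SD, cut at about 30% in these data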;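 also: inhibitors block probe labeling of enzyme so polarization drops; 0% = enzyme with DMSO and 100% = wells lacking PAFAH2 protein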
pPAFAH FP inh: pPAFAH enzyme inhibitors, primary screen, biochemical, fluorescence polarization, human | inhibition, % at 3.39 µM | hit rate 1.5% among 330,000 | recombinant pPAFAH, FP-rhodamine probe fluorescence polarization;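 active = inhibition above the mean inhibition across the screen plus 3 SD, cut at about 25% in these data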;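 also: inhibitors block binding of the rhodamine activity-based probe so polarization drops; 0% = enzyme with DMSO and 100% = wells lacking pPAFAH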
Target sequence (Q13093 whole entry, looked up): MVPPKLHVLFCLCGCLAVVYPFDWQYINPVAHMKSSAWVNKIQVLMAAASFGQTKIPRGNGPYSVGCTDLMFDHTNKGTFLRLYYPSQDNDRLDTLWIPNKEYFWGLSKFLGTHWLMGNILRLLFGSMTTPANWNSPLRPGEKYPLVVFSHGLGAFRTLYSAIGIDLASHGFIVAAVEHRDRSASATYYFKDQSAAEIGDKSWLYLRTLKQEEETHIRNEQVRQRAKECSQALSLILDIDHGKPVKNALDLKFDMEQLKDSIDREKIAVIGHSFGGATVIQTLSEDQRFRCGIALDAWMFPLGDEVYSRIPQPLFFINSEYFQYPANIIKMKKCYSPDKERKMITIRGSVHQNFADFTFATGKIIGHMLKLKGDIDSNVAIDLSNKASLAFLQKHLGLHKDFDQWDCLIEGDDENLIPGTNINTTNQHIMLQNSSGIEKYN
PAFAH1B2 inh: PAFAH1B2 enzyme inhibitors, primary screen, biochemical, fluorescence polarization, human; Platelet-activating factor acetylhydrolase IB subunit alpha2 (Homo sapiens), P68402; recombinant PAFAH1B2, FP-rhodamine activity probe; inhibition, % at 3.39 µM; hit rate 1.2% among 340,000; AID 492953, 2010;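 active = inhibition above the mean of all tested compounds plus 3 SD, cut at about 24% in these data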;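 also: 0% = enzyme with DMSO and 100% = wells lacking PAFAH1B2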
pPAFAH FP conf: pPAFAH (PLA2G7) enzyme inhibitors, confirmation, biochemical, fluorescence polarization, human. shares compounds with pPAFAH FP inh. recombinant pPAFAH, FP-Rh probe fluorescence polarization. inhibition, % at 3.39 µM. hit rate 72% among 2,300. AID 463230, 2010;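 active = mean inhibition of the triplicate above the hit cutoff set for the earlier primary screen, cut at about 25% in these data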;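 also: 0% = enzyme with DMSO and 100% = wells lacking pPAFAH enzyme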
PAFAH2 confirm: PAFAH2 enzyme inhibitors, confirmation, biochemical, fluorescence polarization, human; shares compounds with PAFAH2 inh; recombinant PAFAH2, FP-rhodamine activity probe; inhibition, % at 3.39 µM; hit rate 65% among 2,300;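 active = mean inhibition over three repeats above a set limit taken from the earlier primary screen, cut at about 30% in these data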;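 also: inhibitor blocks binding of rhodamine activity probe so polarization falls; 0% = enzyme with DMSO and 100% = wells lacking PAFAH2 protein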
An asterisk follows results filed as active; / = no result given.

SMILES | PME-1 inh | Fam108B counter | PAFAH1B3 inh | PAFAH2 inh | pPAFAH FP inh | PAFAH1B2 inh | pPAFAH FP conf | PAFAH2 confirm
c1ccc2[nH]c(-c3ccc4c(c3)OCO4)nc2c1 | 2 | -1 | / | / | 4 | / | / | /
N#Cc1c(-c2ccccc2Cl)cc(-c2ccccc2)nc1Br | -7 | -2 | -5 | 3 | 35* | 1 | 16 | /
Cc1cc(NC(=O)CSCC(=O)OCc2nnc(-c3ccccc3)o2)no1 | 2 | 4 | 2 | 3 | 5 | 5 | / | /
COc1ccc(NC(=O)Nc2ccc(OC)cc2)cc1 | 4 | 2 | 0 | -1 | 3 | -5 | / | /
Cc1cc(=O)[nH]c(SCC(=O)NCc2ccc3c(c2)OCO3)n1 | -3 | 3 | 9 | 1 | 4 | 3 | / | /
CC1=[N+](C)N(c2ccccc2)C(=O)C1N=C/C=C/c1ccccc1 (stereo not given) | -2 | -1 | 10 | -1 | -7 | 2 | / | /
CCn1c(CSc2nc3ccccc3s2)nnc1SCC(=O)c1ccc(O)c(O)c1 | -3 | 1 | 11 | 50* | 40* | 7 | 94* | 23
C=CCn1c(SCC(=O)c2ccc(O)c(O)c2)nnc1-c1cccnc1 | -3 | 4 | 7 | 24 | 50* | 4 | 19 | /
O=C(COC(=O)c1cccc(S(=O)(=O)N2CCCCCC2)c1)Nc1ccccc1 | / | / | 5 | 66* | / | -1 | / | 60*
O=C(COC(=O)c1ccc2c(c1)OCO2)Nc1ccccc1Cl | 6 | / | 5 | 58* | 1 | 6 | / | 44*
Cc1ccc(C(=O)NCCSc2c(C)[nH]c3ccccc23)cc1[N+](=O)[O-] | 14 | -2 | 6 | 30* | 6 | 8 | / | 19
C=CCC1NS(=O)(=O)OC(COC)C1C (stereo not given) | -1 | -2 | -3 | 3 | -6 | 4 | / | /
CN(CC(=O)Nc1ccc(F)cc1)C(=O)COC(=O)Cc1cccs1 | -6 | -3 | 4 | -2 | -8 | -3 | / | /
Cc1sc2nc(-c3ccccc3)oc(=O)c2c1C | -2 | 0 | 6 | 81* | 3 | 2 | / | 65*
COCc1ccc(O)c2ncccc12 | 0 | 1 | 2 | -2 | 4 | 2 | / | /
CCN(c1ccccc1)S(=O)(=O)c1nnc(NC(=O)C(C)C)s1 | 4 | 0 | 12 | 5 | -1 | 7 | / | /
Cc1nn(Cc2ccccc2)c(Cl)c1/C=C/C(=O)OCC(=O)NC(C)C(C)C (stereo not given) | 10 | -1 | 0 | 67* | 3 | 7 | / | 64*
Cc1ccsc1C(=O)OCC(=O)NCCC1=CCCCC1 | -2 | -2 | -2 | 32* | 9 | 0 | / | 25
O=C(CSc1nnc(-c2ccco2)c(-c2ccco2)n1)Nc1ccccc1 | 5 | 15 | 10 | 42* | 59* | 2 | 21 | 11
COc1cc(/C=N/NC(=O)c2ccc(Cn3cc([N+](=O)[O-])cn3)o2)cc(Br)c1O | 0 | 0 | 11 | 7 | 10 | 3 | / | /
CCc1ccc(NS(=O)(=O)c2ccc3c(c2)oc(=O)n3C)cc1 | 5 | 1 | 5 | 1 | 58* | 6 | 47* | /
COC(=O)c1cc(C(=O)OCC(=O)NNC(=O)c2cccs2)cc([N+](=O)[O-])c1 | -1 | -2 | -1 | -6 | 11 | 0 | / | /
COc1ccccc1CNC(=O)COC(=O)c1cc(-c2ccco2)nc2ccccc12 | 12 | -1 | 16 | 33* | 56* | -3 | 18 | 9
